What all share (experiment): DAPPL (digital affinity profiling via proximity ligation, sequencing); 10 mM Tris-HCl pH 7.5, 50 mM NaCl, 1 mM DTT, 4% glycerol, room temperature, 30 min; GST-TFs on glutathione beads, 16-mer random dsDNA library, 0.1% formaldehyde crosslink after washing; high values mean tight binding
Holding throughout (conditions): protein: recombinant; tags: N-terminal GST; dsDNA, one strand shown

In assay [1] the target is SPI1 (Homo sapiens, UniProt P17947 1-270). A digest of the protocol:
(§1)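 Human transcription factors carrying a GST fusion were produced in yeast, bound to glutathione beads, tagged with DNA barcodes and pooled together with a tag-only sample. Each pool was held with 200 nmole of a random double-stranded 16-mer DNA library in Tris/NaCl/DTT/glycerol buffer for 30 min at room temperature, then washed, crosslinked in 0.1% formaldehyde, proximity-ligated with BsaI/T4 ligase (1 h, 37 °C), PCR-amplified and sequenced on an Illumina NextSeq500. Binding signal is the read frequency of each hexamer for a given factor divided by its frequency in the tag-only sample.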

Assay [2] deals with CRX (Homo sapiens, UniProt O43186 1-299). In short, it runs like this:
as §1

The target of assay [3] is T1, ERF (Homo sapiens, UniProt P50548 1-548).
T1 sequence: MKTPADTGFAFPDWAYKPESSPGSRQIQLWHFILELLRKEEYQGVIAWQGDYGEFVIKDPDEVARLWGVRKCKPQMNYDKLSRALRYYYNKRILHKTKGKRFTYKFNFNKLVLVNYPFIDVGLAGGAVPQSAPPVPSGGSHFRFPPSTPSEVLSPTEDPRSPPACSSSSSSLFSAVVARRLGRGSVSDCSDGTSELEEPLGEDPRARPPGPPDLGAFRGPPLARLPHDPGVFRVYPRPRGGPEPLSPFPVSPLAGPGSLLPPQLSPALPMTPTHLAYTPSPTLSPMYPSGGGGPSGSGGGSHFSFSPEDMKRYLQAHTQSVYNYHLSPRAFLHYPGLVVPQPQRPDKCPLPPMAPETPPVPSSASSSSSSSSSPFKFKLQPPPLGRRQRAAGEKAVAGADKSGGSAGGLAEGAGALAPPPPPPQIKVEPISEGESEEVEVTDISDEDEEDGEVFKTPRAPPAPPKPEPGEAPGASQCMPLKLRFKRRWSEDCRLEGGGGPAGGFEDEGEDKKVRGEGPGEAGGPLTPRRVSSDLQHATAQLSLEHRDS
A digest of the protocol:
as §1

In assay [4] the target is T2, ELF5 (Homo sapiens, UniProt Q9UKW6-2 1-255).
T2 sequence: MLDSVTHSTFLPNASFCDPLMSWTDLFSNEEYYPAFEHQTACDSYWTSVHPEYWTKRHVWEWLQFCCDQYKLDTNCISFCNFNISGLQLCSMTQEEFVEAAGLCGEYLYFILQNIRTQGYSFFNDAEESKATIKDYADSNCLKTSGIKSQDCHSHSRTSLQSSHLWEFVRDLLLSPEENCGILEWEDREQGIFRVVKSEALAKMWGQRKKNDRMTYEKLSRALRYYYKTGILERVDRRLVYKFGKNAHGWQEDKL
A digest of the protocol: as §1

In assay [5] the target is T3, ELF3 (Homo sapiens, UniProt P78545 1-371).
T3 sequence: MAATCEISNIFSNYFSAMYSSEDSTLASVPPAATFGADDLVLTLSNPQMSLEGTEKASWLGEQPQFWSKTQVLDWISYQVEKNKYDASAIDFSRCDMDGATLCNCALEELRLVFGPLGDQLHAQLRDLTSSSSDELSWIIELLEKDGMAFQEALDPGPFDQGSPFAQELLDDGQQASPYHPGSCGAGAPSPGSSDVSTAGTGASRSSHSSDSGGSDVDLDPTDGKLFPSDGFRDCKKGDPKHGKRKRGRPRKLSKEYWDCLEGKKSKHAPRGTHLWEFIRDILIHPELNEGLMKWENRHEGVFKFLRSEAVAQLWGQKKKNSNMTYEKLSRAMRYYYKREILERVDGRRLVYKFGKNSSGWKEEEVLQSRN
A digest of the protocol: as §1

The target in assay [6] is T4, ETV7 (Homo sapiens, UniProt Q9Y603 1-341).
T4 sequence: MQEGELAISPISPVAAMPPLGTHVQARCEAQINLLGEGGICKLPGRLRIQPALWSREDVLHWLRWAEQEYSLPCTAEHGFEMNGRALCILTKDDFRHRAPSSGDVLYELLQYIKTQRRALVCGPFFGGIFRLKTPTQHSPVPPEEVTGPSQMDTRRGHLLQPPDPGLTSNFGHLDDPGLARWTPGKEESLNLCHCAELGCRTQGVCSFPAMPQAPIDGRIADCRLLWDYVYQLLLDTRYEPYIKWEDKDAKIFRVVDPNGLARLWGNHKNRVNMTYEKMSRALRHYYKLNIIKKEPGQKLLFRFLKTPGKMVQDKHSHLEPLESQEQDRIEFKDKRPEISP
In short, it runs like this:
as §1

Assay [7] addresses T5, ERG (Homo sapiens, UniProt P11308 1-479).
T5 sequence: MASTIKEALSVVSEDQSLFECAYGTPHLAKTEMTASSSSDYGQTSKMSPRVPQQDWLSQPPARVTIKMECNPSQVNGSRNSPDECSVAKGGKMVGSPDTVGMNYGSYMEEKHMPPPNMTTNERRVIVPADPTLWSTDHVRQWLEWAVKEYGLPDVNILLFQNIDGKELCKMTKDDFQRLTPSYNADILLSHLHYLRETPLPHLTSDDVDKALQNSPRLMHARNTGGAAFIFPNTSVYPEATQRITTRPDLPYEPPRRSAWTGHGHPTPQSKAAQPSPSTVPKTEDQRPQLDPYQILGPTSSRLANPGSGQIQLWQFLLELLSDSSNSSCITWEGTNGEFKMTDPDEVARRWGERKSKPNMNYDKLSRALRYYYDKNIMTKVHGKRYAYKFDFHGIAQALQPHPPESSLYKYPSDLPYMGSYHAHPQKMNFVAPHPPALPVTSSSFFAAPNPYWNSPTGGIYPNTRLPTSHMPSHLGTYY
In short, it runs like this:
as §1

Assay [8] deals with T6, EHF (Homo sapiens, UniProt Q9NZC4 1-300).
T6 sequence: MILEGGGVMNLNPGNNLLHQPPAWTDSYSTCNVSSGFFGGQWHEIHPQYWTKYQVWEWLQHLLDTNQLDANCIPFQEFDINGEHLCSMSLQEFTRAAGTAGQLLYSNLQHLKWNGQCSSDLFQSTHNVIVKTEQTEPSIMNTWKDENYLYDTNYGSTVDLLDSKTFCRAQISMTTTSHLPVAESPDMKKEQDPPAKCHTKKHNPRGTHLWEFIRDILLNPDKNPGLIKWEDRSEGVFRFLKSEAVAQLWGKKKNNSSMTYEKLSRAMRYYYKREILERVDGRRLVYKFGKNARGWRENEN
A digest of the protocol:
as §1

The target in assay [9] is SPIB (Homo sapiens, UniProt Q01892 1-262). In short, it runs like this: as §1
Chain of SPIB (Q01892 whole entry): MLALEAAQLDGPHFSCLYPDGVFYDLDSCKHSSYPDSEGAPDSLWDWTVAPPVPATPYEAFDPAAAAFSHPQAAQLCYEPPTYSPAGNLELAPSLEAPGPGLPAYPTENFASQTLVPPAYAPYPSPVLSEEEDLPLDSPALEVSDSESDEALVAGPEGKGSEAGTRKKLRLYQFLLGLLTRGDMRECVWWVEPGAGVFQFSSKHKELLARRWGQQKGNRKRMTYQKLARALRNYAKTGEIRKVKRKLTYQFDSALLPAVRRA
The target of assay [10] is ETV1 (Homo sapiens, UniProt P50549 1-477). In short, it runs like this:
as §1

The target of assay [11] is T7, ETS2 (Homo sapiens, UniProt P15036 1-469).
T7 sequence: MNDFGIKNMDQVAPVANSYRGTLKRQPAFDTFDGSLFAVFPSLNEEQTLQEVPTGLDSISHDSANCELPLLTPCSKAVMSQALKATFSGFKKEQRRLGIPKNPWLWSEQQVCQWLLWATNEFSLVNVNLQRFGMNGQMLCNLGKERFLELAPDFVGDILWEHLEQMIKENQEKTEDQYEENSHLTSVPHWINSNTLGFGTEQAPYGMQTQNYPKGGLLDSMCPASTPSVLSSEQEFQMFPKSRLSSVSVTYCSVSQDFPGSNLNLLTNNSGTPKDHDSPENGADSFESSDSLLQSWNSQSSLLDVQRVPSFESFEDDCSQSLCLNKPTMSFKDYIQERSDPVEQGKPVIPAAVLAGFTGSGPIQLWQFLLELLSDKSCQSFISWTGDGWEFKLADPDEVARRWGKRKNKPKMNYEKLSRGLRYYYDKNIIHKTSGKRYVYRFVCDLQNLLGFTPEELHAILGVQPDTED
A digest of the protocol:
as §1

Assay [12] deals with T8, SPDEF (Homo sapiens, UniProt O95238 1-335).
T8 sequence: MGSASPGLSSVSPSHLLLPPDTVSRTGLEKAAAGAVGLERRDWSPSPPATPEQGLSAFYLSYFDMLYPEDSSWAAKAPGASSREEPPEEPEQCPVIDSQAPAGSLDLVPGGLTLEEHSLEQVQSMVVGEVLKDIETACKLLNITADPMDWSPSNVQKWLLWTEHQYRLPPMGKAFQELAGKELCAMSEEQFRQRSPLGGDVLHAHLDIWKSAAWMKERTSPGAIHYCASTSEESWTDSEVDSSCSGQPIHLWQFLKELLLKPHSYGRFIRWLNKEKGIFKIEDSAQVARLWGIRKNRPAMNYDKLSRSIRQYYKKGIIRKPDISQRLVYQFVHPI
In short, it runs like this:
as §1

The target of assay [13] is T9, ETV3 (Homo sapiens, UniProt P41162-2 1-143).
T9 sequence: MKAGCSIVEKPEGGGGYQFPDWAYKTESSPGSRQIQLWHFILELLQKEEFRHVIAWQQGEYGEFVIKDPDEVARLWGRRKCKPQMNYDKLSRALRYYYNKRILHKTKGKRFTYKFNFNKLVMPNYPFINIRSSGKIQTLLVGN
A digest of the protocol: as §1

Assay [14] deals with T10, ETV3L (Homo sapiens, UniProt Q6ZN32 1-361).
T10 sequence: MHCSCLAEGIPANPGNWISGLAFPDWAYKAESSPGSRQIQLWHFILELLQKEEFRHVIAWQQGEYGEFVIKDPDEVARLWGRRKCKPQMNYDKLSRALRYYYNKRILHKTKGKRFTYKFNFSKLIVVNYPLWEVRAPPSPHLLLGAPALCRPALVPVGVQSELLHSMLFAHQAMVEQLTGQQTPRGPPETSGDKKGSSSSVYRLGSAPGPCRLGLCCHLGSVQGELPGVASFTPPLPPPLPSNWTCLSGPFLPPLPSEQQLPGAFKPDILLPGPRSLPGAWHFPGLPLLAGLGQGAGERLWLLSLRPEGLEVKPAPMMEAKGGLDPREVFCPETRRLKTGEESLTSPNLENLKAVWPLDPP
A digest of the protocol:
as §1

Chain of CRX (O43186 whole entry): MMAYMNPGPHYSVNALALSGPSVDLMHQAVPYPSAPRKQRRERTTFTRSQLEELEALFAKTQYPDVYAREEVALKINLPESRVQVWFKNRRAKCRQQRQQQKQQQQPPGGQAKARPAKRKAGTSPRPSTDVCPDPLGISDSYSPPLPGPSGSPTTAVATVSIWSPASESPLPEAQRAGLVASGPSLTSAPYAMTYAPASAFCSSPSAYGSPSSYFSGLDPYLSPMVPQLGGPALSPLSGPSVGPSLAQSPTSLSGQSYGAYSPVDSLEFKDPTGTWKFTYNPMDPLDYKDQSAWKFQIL
Chain of ETV1 (P50549 whole entry): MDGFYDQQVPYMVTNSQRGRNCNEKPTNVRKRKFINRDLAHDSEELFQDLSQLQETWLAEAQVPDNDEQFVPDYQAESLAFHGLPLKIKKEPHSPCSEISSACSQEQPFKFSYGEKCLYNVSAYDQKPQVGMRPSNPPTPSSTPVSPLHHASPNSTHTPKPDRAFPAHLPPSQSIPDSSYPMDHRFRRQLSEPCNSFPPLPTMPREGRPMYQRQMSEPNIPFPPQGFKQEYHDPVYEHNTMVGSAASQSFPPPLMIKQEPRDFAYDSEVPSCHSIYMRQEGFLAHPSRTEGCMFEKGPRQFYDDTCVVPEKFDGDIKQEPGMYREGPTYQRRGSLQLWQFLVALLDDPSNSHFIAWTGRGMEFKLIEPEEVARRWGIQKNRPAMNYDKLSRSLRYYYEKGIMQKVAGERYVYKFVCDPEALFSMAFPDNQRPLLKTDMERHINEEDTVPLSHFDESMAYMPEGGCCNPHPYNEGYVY

Regarding AGTCTT, the binding signal in assay [1] was 1.03 fold enrichment (6-mer frequency, TF over GST control); in [2] it was 1.02 fold enrichment (6-mer frequency, TF over GST control); in [3], 1.01 fold enrichment (6-mer frequency, TF over GST control); in assay [4], 1.08 fold enrichment (6-mer frequency, TF over GST control).

With GGGGAT, the binding signal in assay [2] was 1.21 fold enrichment (6-mer frequency, TF over GST control).

For GAAAGG, the binding signal in assay [5] is 1.03 fold enrichment (6-mer frequency, TF over GST control); in assay [3], 1 fold enrichment (6-mer frequency, TF over GST control); in assay [6], 1.02 fold enrichment (6-mer frequency, TF over GST control).

In the case of GGATGA, the binding signal in [7] is 1.01 fold enrichment (6-mer frequency, TF over GST control); in [8], 1 fold enrichment (6-mer frequency, TF over GST control); in assay [9], 1.06 fold enrichment (6-mer frequency, TF over GST control); in assay [2], 1.11 fold enrichment (6-mer frequency, TF over GST control); in assay [10], 1.05 fold enrichment (6-mer frequency, TF over GST control); in assay [11], 1.1 fold enrichment (6-mer frequency, TF over GST control). Also, the binding signal in [12] is 1.11 fold enrichment (6-mer frequency, TF over GST control); in [6], 1.06 fold enrichment (6-mer frequency, TF over GST control); in assay [4], 1.11 fold enrichment (6-mer frequency, TF over GST control); in assay [13] it was 1.03 fold enrichment (6-mer frequency, TF over GST control).

As to TGACAG, the binding signal in assay [5] is 1.09 fold enrichment (6-mer frequency, TF over GST control); in assay [14] it was 1 fold enrichment (6-mer frequency, TF over GST control).

On to GCGTAA, for which, in [2], the binding signal was 1.03 fold enrichment (6-mer frequency, TF over GST control).

With GTTTAG, the binding signal in assay [2] is 1 fold enrichment (6-mer frequency, TF over GST control).

For GGGATA, the binding signal in assay [2] is 1.04 fold enrichment (6-mer frequency, TF over GST control).

Take AGCCGA: the binding signal in assay [2] was 1.08 fold enrichment (6-mer frequency, TF over GST control).

For GTGCAC, the binding signal is 1.07 fold enrichment (6-mer frequency, TF over GST control) in assay [1] and 1.02 fold enrichment (6-mer frequency, TF over GST control) in assay [5].

Values taken from PMC7862700, “An all-to-all approach to the identification of sequence-specific readers for epigenetic DNA modifications on cytosine”.
